Reference: PubChem BioAssay AID1159580 (chemical genetic matrix, 2015)
In all, about 5,500 compounds went through this assay and about 2,000 (36%) were called active. Another 18% or so got no clear call; they are omitted. Cut-off read from the data, not from the text of the source: active = normalized growth mostly below about 0.91 (no sharp cut-off); inconclusive = no clear call, values can overlap the other calls; inactive = mostly above about 0.92. The list shows a part of the results.

Assay: chemical genetic growth profiling, strain panel (AID 1159580);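 note: tested at 20 µM; growth read once vehicle control cultures reached saturation at 30 °C; 1 = growth at the plate median or of vehicle wells; lower values mean less growth of the strain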
Conditions: S. cerevisiae deletion strains, growth OD

Measured: normalized growth

COc1ccccc1CNCCCCCCNCCCCCCCCNCCCCCCNCc1ccccc1OC
inactive: locus YAL040C, strain CLN3, hits give low values 1.01 | locus YCL061C, strain MRC1 (second series), hits give low values 0.96 | locus YDR363W, strain ESC2, hits give low values 0.906 | locus YER002W, strain NOP16, hits give low values 1.03 | locus YNL153C, strain GIM3, hits give low values 0.942 | locus YNL175C, strain NOP13, hits give low values 0.992 | locus YNL197C, strain WHI3, hits give low values 1.03 | locus YNL224C, strain SQS1, hits give low values 1.03 | locus YOR083W, strain WHI5 (second series), hits give low values 0.875 | locus YPL241C, strain CIN2, hits give low values 0.96
